Screening results (PubChem BioAssay)
Shown are actives, neighbours in structure and some others; about 2.2% of the full set was active somewhere.
Shn3 3UTR inh – reduction of Shn3 3'UTR firefly luciferase signal, primary screen, Schnurri-3 inhibitor project, cell-based, Clone20 osteoblasts, set 2. Clone20 osteoblast Shn3 3'UTR firefly luciferase, 24 h. inhibition, % at 12.5 µM. AID 588674, 2011. hit rate 0.52% among 360,000;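 active means mean inhibition of at least 75% with every replicate also reaching 75%; inconclusive means mean inhibition at least 75% but some replicate below; inactive means mean inhibition below 75%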
CSC inhib – cancer stem cell viability inhibitors, primary screen, luminescence; inhibition, % at 7.5 µM; cancer stem cell-like cells viability; hit rate 1.1% among 300,000; AID 2717, 2010; in the data active means inhibition above about 75%; inconclusive means no clear call, values can overlap the other calls; tested in HMLE shEcad cells
Beta cell apopt – inhibitors of cytokine-induced beta cell apoptosis, primary screen, luminescence; INS-1E cytokine-induced death, ATP luminescence, 48 h; percent of positive-control rescue, neutral wells zero; protection from apoptosis, % (concentration not given with the values); hit rate 0.8% among 300,000; AID 435005, 2010;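 active means Every replicate reaches about 75%, or at least half do and their mean reaches it too, limit read from the data; inconclusive means At least half of replicates reach the limit but their mean does not; inactive means Under half of replicates reach the limit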;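 further: higher means more ATP so stronger rescue from cytokine killing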
Calb FLC – C. albicans growth inhibition with fluconazole, primary screen, CaCi-2 strain, Alamar Blue fluorescence; C. albicans CaCi-2 (fluconazole-resistant clinical isolate) + fluconazole, 48 h; growth inhibition, % (concentration not given with the values); hit rate 0.57% among 300,000; AID 1979, 2009;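 active means growth inhibition above about 58% in most replicates, limit read from the data, passing the limit was not always enough; inconclusive means exactly half the replicates above a set limit; inactive means most replicates below a set limit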;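 further: all wells also contain fluconazole at 8 µg/ml as a sub-toxic cotreatment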
PfHsp90 yeast 2 – growth inhibition of PfHsp90-expressing yeast, primary screen, antimalarial PfHsp90 inhibitor project, S. cerevisiae, BacTiter-Glo luminescence, single point, set 2; BacTiter-Glo ATP, 48 h; yeast lacking PDR1 and PDR3 efflux regulators; inhibition, % at 9.4 µM; hit rate 0.32% among 310,000; AID 504621, 2011;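 active means every replicate shows inhibition above about 80%, whatever the replicate mean, limit read from the data; inconclusive means mean inhibition reaches the set limit but some replicate falls short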
Each line names hits and unclear results; the compound was inactive in the other large screens.

CS(=O)(=O)Nc1ccc(-c2cc(/C=C3\SC(N)=NC3=O)c[nH]c2=O)cc1	none
CCCOc1ccc(CSc2nc3ccccc3[nH]2)cc1	Beta cell apopt 112 (no result: PfHsp90 yeast 2)
Cc1nc2c(C(=O)NCCC(C)C)c[nH]n2c(=O)c1Cc1ccccc1F	Calb FLC 85
COc1cccc(C(C(=O)NC2CCCC2)N(C(=O)c2ccco2)c2ccc(-n3cnnn3)c(C)c2)c1OC (configuration not stated)	Calb FLC 92.0
C#CCOC(=O)CCC(=O)NCCc1ccccc1	none
CSc1ncccc1C(=O)Nc1nc2ccc(Oc3ccccc3)cc2s1	CSC inhib 78
CC(C)n1c(CN(C)Cc2ccccc2)nc2c1c(=O)n(C)c(=O)n2C	Beta cell apopt 96 (no result: Shn3 3UTR inh, PfHsp90 yeast 2)
CN(C)S(=O)(=O)c1cccc(N=c2scc(-c3ccc4c(c3)NC(=O)CO4)n2CC2CCCO2)c1 (configuration not stated)	Shn3 3UTR inh 86.3 (no result: Beta cell apopt)
N#Cc1nc(-c2ccc(OCc3ccccc3Cl)cc2)oc1NCCCn1ccnc1	CSC inhib 93.6 (no result: Shn3 3UTR inh, PfHsp90 yeast 2)
O=C1C=CC(=Nc2ccc3c(c2)C(=O)c2ccccc2-3)O1	none (no result: CSC inhib, Beta cell apopt, Calb FLC, PfHsp90 yeast 2)
Cc1csc2ncnc(NCCc3ccccn3)c12	Beta cell apopt 79, Calb FLC 98
O=C(CS(=O)(=O)Cc1ccccc1)NCc1ccccc1Cl	none
Cc1cccc(C)c1NC(=O)COC(=O)c1ccc([N+](=O)[O-])o1	PfHsp90 yeast 2 87.5
COCc1cc(CN2CCCC2)c(O)c2ncccc12	none
O=C(Nc1ccnc(-c2ccncc2)n1)c1ccc(Cl)cc1	none (no result: PfHsp90 yeast 2)
Fc1ccc2nncc(SCc3ccccc3Cl)c2c1	none (no result: CSC inhib, Beta cell apopt, Calb FLC)
O=C1C(Cl)=C(N2CCN(c3ccccc3[N+](=O)[O-])CC2)C(=O)c2ccccc21	Shn3 3UTR inh 95.7
CC(C)(C)c1ccc(SCCc2ccccn2)cc1	none
Cc1c(C)[n+](=O)c(C)c(C)n1[O-]	none (no result: CSC inhib, Beta cell apopt, Calb FLC)
O=c1[nH]c(CN2CCN(c3ccccc3O)CC2)nc2scc(-c3ccccc3Cl)c12	none
COc1ccccc1C(=O)Nc1nc(-c2ccc(S(=O)(=O)N3CCOCC3)cc2)cs1	Shn3 3UTR inh 89, Beta cell apopt 85
Cc1nn(-c2ccccc2)c(C)c1C(=O)OC/C(O)=C(\C#N)c1nc2ccccc2[nH]1	Calb FLC 82 (no result: PfHsp90 yeast 2)
C=CCNC1=C(Cl)C(=O)c2ccccc2C1=O	Beta cell apopt 97.4
COc1ccccc1NC(=O)c1ccccc1C(=O)N(C)Cc1ccccc1	none (no result: Calb FLC)
COCCN(C(=O)CSc1nc2ccccc2s1)c1c(N)n(Cc2ccccc2)c(=O)[nH]c1=O	none (no result: CSC inhib, Beta cell apopt, Calb FLC)
COc1ccc(C(O)c2nc(-c3cccc(C(=O)O)c3)cs2)cc1 (configuration not stated)	none (no result: CSC inhib, Beta cell apopt, Calb FLC, PfHsp90 yeast 2)
O=C(NN1CC(C(=O)OCc2ccc(Cl)cc2Cl)CC1=O)c1ccccc1 (configuration not stated)	none
O=c1c(CN2CCN(c3ccccn3)CC2)coc2ccccc12	none
COc1ccc(C(O)(C(=O)NNc2ccc(C)cc2)c2cccs2)cc1 (configuration not stated)	Calb FLC 110 (no result: CSC inhib)
COc1cccc(C(=O)N2CCN(C3CCN(Cc4ccccc4)CC3)CC2)c1OC	none (no result: Shn3 3UTR inh)
COc1cccc(C(=O)Nc2nnc(-c3ccc(F)cc3)o2)c1	Calb FLC 83.0
Oc1ccccc1Nc1nc(NCc2ccco2)c2ccccc2n1	none (no result: CSC inhib)
O=C(Nc1ccc(Cl)cc1)/C(=C/c1cccc(O)c1)c1nc2ccccc2s1	Shn3 3UTR inh 93, Beta cell apopt 105
COc1cccc(OCCn2cc(C(C)=O)c3ccccc32)c1	Shn3 3UTR inh 87.3
CCCCCc1cc(=O)oc2c(C(CCN3CCCC(C)C3)c3ccc(N(C)C)cc3)c(OC)cc(OC)c12 (configuration not stated)	CSC inhib 108.9
COc1ccc(CN(C)c2ncnc3sccc23)c(OC)c1OC	CSC inhib 77
COCCN=C1N[C@@H](c2cccc(C(F)(F)F)c2)C(C(=O)OC)=C(C)N1Cc1ccccc1	none
CCC(C)Sc1cc(-c2nc3cc(C)ccn3c2NC2CCCCC2)ccc1OC (configuration not stated)	none (no result: CSC inhib, Beta cell apopt, Calb FLC)
CCOC(=S)SCC(=O)Nc1nc(-c2ccc(Br)cc2)cs1	CSC inhib 85
N#Cc1nc(-c2ccc(OCc3ccccc3)cc2)oc1NCCCn1ccnc1	CSC inhib 88.2, Calb FLC inconclusive
OC(Cn1cncn1)(c1ccccc1)c1ccccc1	PfHsp90 yeast 2 91.8
Cc1ccc(N2CCN(C(=O)NC3CCCCC3)CC2C)cc1 (configuration not stated)	none
Oc1ccc(N2CCN(c3nc(-c4cccs4)nc4ccccc34)CC2)cc1	CSC inhib 87
O=C(CCC(=O)c1ccc(F)cc1)NC1CCCN(Cc2ccccc2F)C1 (configuration not stated)	none
CC(C)c1cccc(C(C)C)c1OCCCCCN1CCOCC1	none (no result: PfHsp90 yeast 2)
CCOC(=O)C1(C)CCCN1C(=O)c1ccc(F)c(Cl)c1 (configuration not stated)	none (no result: CSC inhib, Beta cell apopt, Calb FLC, PfHsp90 yeast 2)
Cc1ccc(S(=O)(=O)N2CCN(C(=O)COC(=O)CCOc3ccccc3)CC2)c(C)c1	none (no result: CSC inhib, Calb FLC)
O=C(c1cc(-c2ccc3c(c2)OCO3)on1)N1CCN(c2ccccc2)CC1	none (no result: PfHsp90 yeast 2)
O=C(/C=C/c1ccc(Cl)cc1)c1ccc([N+](=O)[O-])o1	Shn3 3UTR inh 97, CSC inhib inconclusive, Beta cell apopt 115 (no result: PfHsp90 yeast 2)
CC(C)CCOC(=O)C1C(c2ccccc2)C(C(=O)O)C1c1ccccc1 (configuration not stated)	Calb FLC 93.1
Cc1cc(N2CCOCC2)nc2ccc(NC(=S)NCCC(C)C)cc12	none
CC(C)c1ccc(NC(=O)C2(C)Cc3c(-c4cccc(C(F)(F)F)c4)ccnc3O2)cc1 (configuration not stated)	none (no result: CSC inhib, Beta cell apopt, Calb FLC, PfHsp90 yeast 2)
C[n+]1c2n(c3ccccc31)N=C(c1ccc(-c3ccccc3)cc1)CS2	Beta cell apopt 108.2, Calb FLC 102.8
O=c1c2ccccc2oc2ccccc12	none (no result: CSC inhib, Beta cell apopt, Calb FLC, PfHsp90 yeast 2)
Cc1ccc(C2C(C=Nc3c(C)n(C)n(-c4ccccc4)c3=O)=C(c3ccccc3)Oc3ccccc32)cc1 (configuration not stated)	Beta cell apopt 80.2 (no result: CSC inhib)
COc1ccc(-c2cc(-c3nc4ccccn4c3NCc3ccccc3)ccc2OC)cc1	Shn3 3UTR inh 97, CSC inhib 98, Beta cell apopt 125 (no result: Calb FLC)
CCn1nnnc1NC(=O)c1cccc(OC)c1	none
CSc1ncccc1C(=O)Nc1ccc2nc(C)sc2c1	none (no result: CSC inhib, Beta cell apopt)
Cc1cc(SCC(=O)c2ccc(O)c(O)c2)n2nc(C)c(-c3ccccc3)c2n1	CSC inhib 119, Calb FLC inconclusive
O=[N+]([O-])c1ccc(-[n+]2ccc3ccccc3c2)c([N+](=O)[O-])c1	CSC inhib 121.1, Beta cell apopt 109.2
C=C1CCC[C@]2(C)C[C@H]3OC(=O)C(CNCCN(CC)CC)[C@H]3CC12 (some centres not stated)	none
